# Bioassay records from PubChem.
# Rows were chosen to be rich in hits. Some 32% of all compounds tested hit in one or more screens of this group.
# PostGolgi yeast: growth inhibition of a yeast mutant, post-Golgi transport screen; post-Golgi transport phenotypic cell assay; inhibition, % at 10 µM; actives 0.9% (n = 98,000); AID 739;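 further: yeast cells grown in 1536-well plates; yeast grown about 18 h at 30C before absorbance read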
# CYP2C9 inh: blocks human cytochrome P450 2C9; actives 20% (n = 96,000); inhibition, % at 5 µM; P11712; AID 777; CYP2C9 Supersomes, luciferin-H conversion, luminescence;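 active means blocking of liver enzyme CYP2C9 beyond about 50% at 5 µM, limit read from the data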
# CYP2C19 inhib: human CYP2C19 inhibition; P33261; CYP2C19 Supersomes, luciferin-H EGE luminescence, 30 min; inhibition, % at 5 µM; actives 21% (n = 96,000);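 active means CYP2C19 inhibition above a set limit at 5 µM in the primary screen, cut at about 50% in these data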;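 further: plate controls were negative control wells for no effect and 2.5 mM tranylcypromine positive control for full effect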
# Target sequence (P33261 whole entry, looked up): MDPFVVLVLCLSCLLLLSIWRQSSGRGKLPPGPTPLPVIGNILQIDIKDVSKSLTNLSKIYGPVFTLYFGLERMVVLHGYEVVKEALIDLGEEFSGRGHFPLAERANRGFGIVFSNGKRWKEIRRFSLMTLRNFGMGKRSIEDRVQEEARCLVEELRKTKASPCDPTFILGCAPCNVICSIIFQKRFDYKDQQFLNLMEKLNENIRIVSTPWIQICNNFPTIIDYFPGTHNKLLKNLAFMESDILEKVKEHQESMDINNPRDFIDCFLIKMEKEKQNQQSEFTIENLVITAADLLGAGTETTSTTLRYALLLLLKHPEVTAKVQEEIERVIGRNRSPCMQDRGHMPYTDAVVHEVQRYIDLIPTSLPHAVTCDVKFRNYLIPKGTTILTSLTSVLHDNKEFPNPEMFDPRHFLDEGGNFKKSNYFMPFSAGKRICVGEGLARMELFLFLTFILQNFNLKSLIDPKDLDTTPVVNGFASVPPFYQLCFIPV
# PostGolgi ctrl: inhibits growth of the yeast control strain; efflux-deficient yeast background strain, growth absorbance A615, 16 h; actives 5% (n = 98,000); inhibition, % at 10 µM; AID 738
# CYP2C9 act: CYP2C9 (human) activation; recombinant CYP2C9, luciferin-H conversion, luminescence; active compounds read high; factor 1 = untreated enzyme, 0 = blocked; activation factor at 5 µM; actives 1.4% (n = 96,000); AID 1024;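 active means activation factor of 2 or more for CYP2C9 at a 5 µM dose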;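 further: 0 = sulfaphenazole-blocked wells and 1 = vehicle-only wells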
# CYP2C19 activ: cytochrome P450 2C19 (human) activation. recombinant CYP2C19, luciferin-H EGE luminescence; active compounds read high; 0 = fully inhibited enzyme, 1 = untreated enzyme. activation factor at 5 µM. 96,000 tested, under 10 active;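 active means activation factor of at least 2 at 5 µM in the primary screen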;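 further: 0 = wells with 2.5 mM tranylcypromine and 1 = vehicle-only wells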
# * hit, by the source's call; x = no result given. Unless noted, no stated cut-off is given here; in the data, active means inhibition above about 30%; inactive means the rest.
SMILES,PostGolgi yeast,CYP2C9 inh,CYP2C19 inhib,PostGolgi ctrl,CYP2C9 act,CYP2C19 activ
Oc1c(C(c2ccccc2)N2CCN(Cc3ccccc3)CC2)sc2ncnn12 (stereo not given),5,67*,78*,-8,0.3,0.2
COc1ccc(NC(=O)c2cc3c(-c4ccc(OC)c(OC)c4)nn(C)c3s2)cc1OC,-3,74*,57*,18,0.3,0.4
FCCCOc1ccc(/C=N/OCc2ccc(Cl)cc2Cl)cc1,4,12,4,6,0.9,1
COC(=O)c1c(C)oc2c1cc(NS(=O)(=O)c1cccs1)c1ccccc12,0,95*,92*,38*,0.1,0.1
COc1ccc(NC(=O)c2ccccc2C)c(OC)c1,-8,-15,38,13,1.2,0.6
O=C1CC(C(=O)O)S/C(=N\NC(=O)c2ccccc2)N1 (stereo not given),-3,3,2,6,1,1
COc1ccc(N2CCN(C(=O)CCNS(=O)(=O)c3cccs3)CC2)cc1,9,12,-6,2,0.9,1.1
CCCCOc1ccc(CSc2nncn2N)cc1,4,11,20,0,0.9,0.8
O=C(c1ccccc1Oc1ccccc1)N1CCN(c2ccccc2)CC1,14,98*,96*,21,0,0
O=C1CCN(C(=O)c2ccccc2)C2CCCCC12 (stereo not given),1,-16,13,12,1.2,0.9
COc1cc(NC(=O)CSc2nnnn2-c2ccccc2)cc(OC)c1OC,-5,-6,-4,2,1.1,1
Cn1c(=O)c2c(nc(CN3CCN(C(=O)c4ccco4)CC3)n2Cc2ccc(F)cc2)n(C)c1=O,-3,-5,-5,16,1,1
Cn1cnnc1SCC(=O)Nc1sccc1C#N,8,2,-4,4,1,1
CC1CC(C)CN(S(=O)(=O)c2ccc(C(=O)N3CCN(c4ccccc4)CC3)cc2)C1 (stereo not given),-4,82*,68*,15,0.2,0.3
Cc1ccc2nc(N3CCN(C)CC3)c(C#N)cc2c1,28,-2,5,-2,1,1
O=C(COC(=O)CCC(=O)c1cccs1)Nc1cc(S(=O)(=O)N2CCOCC2)ccc1Cl,-4,80*,46,4,0.2,0.5
C=CCn1c(N)nc2ccccc21,-1,23,-1,-2,0.8,1
Cc1cc(C(=O)CSc2nnnn2C)c(C)n1CCc1ccc(F)cc1,12,15,65*,-7,0.9,0.3
O=C(c1cccc(-n2cnnn2)c1)N1CC=C(c2ccccc2)CC1,6,33,44,6,0.7,0.6
Cc1nnc(SCC(=O)NC(=O)NCc2ccco2)n1Cc1ccccc1,-1,67*,16,16,0.3,0.8
CC(C)Cc1nnc(NC(=O)CSc2nc(N)cc(=O)[nH]2)s1,2,-26,-6,3,1.3,1.1
O=C(Nc1nc2ccccc2[nH]1)C1CC(=O)N(c2ccc3c(c2)OCCO3)C1 (stereo not given),-6,62*,59*,15,0.4,0.4
CCc1ccc(Nc2ncc3c(n2)CC(c2ccc(OC)cc2)CC3=O)cc1 (stereo not given),3,79*,26,3,0.2,0.7
CCOC(=O)N1CCN(S(=O)(=O)c2ccc(OCC)cc2)CC1,8,35,76*,10,0.6,0.2
COc1ccc(OC)c(-c2nnc(-c3ccc(C)o3)o2)c1,-4,1,44,6,1,0.6
SMILES,PostGolgi yeast,CYP2C9 inh,CYP2C19 inhib,PostGolgi ctrl,CYP2C9 act,CYP2C19 activ
CC(C)OC(=O)CSc1nnc(-c2cnccn2)n1-c1ccccc1,-9,x,x,4,x,x
CCCCn1nnnc1SCC(=O)Nc1ccc(C)cc1,-4,36,71*,-2,0.6,0.3
CC(C)(C)n1nc2c(c1NC(=O)c1ccc(S(=O)(=O)N3CCCC3)cc1)CSC2,2,36,-11,7,0.6,1.1
O=C(Nc1ccccc1C(F)(F)F)N1CCN(c2ccc3nnc(-c4ccc(F)cc4)n3n2)CC1,14,65*,23,2,0.3,0.8
Cc1ccc(CNS(=O)(=O)c2ccc3oc(C(=O)O)c(C)c3c2)cc1,1,67*,-11,9,0.3,1.1
O=C(NCCCN1CCCC1=O)c1cccc(C(F)(F)F)c1,-5,77*,45,35*,0.2,0.6
COc1ccc(CNS(=O)(=O)c2cc(OCC(N)=O)c(C)cc2Cl)cc1,-7,11,8,6,0.9,0.9
Fc1ccc(OCc2nc(-c3ccc(Br)o3)no2)c(F)c1,6,27,94*,3,0.7,0.1
CCCCOC(=O)Nc1nnc(-c2ccccc2OC)s1,0,-323,13,13,4.2*,0.9
O=C1CC(Nc2ccc(N3CCOCC3)cc2)C(=O)N1CCc1ccccc1 (stereo not given),-6,23,25,14,0.8,0.8
Cc1ccc(Cn2ccc(NC(=O)c3cc(-c4ccc(Br)cc4)on3)n2)cc1,-5,18,-4,2,0.8,1
Cc1ccc(C)c(SCc2noc(C(=O)NCC3CCCO3)c2C(=O)O)c1 (stereo not given),-4,13,16,17,0.9,0.8
COC(=O)c1cccc(C(=O)Nc2ccc(C)cc2)n1,5,13,24,8,0.9,0.8
CC(C)C(=O)Nc1ccnc(-c2cccnc2)n1,-2,42,76*,4,0.6,0.2
CCn1cc(S(=O)(=O)CC(=O)Nc2cc(C)ccc2C)c2ccccc21,-3,-80,96*,4,1.8,0
Cc1n[nH]c(=O)nc1NCc1ccccc1Cl,3,-13,-6,-3,1.1,1.1
O=S(=O)(c1cccc2nsnc12)N1CCc2ccccc2C1,18,x,x,17,x,x
Cc1cc(C)c2cc(C#N)c(SCC(=O)NCc3ccco3)nc2c1,23,71*,29,7,0.3,0.7
CCc1nnc(NC(=O)CSc2nc3ccccc3s2)s1,5,58*,19,17,0.4,0.8
CNc1oc(-c2cccc3ccccc23)nc1C#N,-1,-8,19,20,1.1,0.8
COc1ccc(NC(=O)CSc2nnc(N)s2)cc1,14,10,1,5,0.9,1
Cc1ccc(S(=O)(=O)Cc2cccc(C(=O)N3CCOCC3)c2)cc1,13,-21,-1,-1,1.2,1
CCOC(=O)c1ccc(NC(=O)N2CCN(CCc3ccccc3)CC2)cc1,-9,66*,43,12,0.3,0.6
Cc1nc2cc(NC(=O)Nc3nccs3)ccc2n1C,-8,-12,19,3,1.1,0.8
COc1ccc(CCn2c(C)cc3c(c2=O)C(c2ccc4c(c2)OCO4)C(C#N)=C(N)O3)cc1OC (stereo not given),8,44,44,17,0.6,0.6
O=C1OC(Nc2ccc(Br)cn2)c2ccccc21 (stereo not given),7,6,1,-4,0.9,1
CCOC(=O)C1=C(C)C(c2ccccc2OC)NC(=S)N1 (stereo not given),-3,9,53*,2,0.9,0.5
